In PubChem BioAssay AID1240 (Sanford-Burnham Center for Chemical Genomics, 2008) one finds displacement data, which are given here for 30 compounds.

Hit rate of the full screen: of about 50,000 compounds, about 800 (1.6%) showed an effect of 50% or more. Shown is part of a subset that was picked to be rich in strong results.

Chain of Bcl-2-like protein 10 (Homo sapiens) (Q9HD36 whole entry, looked up): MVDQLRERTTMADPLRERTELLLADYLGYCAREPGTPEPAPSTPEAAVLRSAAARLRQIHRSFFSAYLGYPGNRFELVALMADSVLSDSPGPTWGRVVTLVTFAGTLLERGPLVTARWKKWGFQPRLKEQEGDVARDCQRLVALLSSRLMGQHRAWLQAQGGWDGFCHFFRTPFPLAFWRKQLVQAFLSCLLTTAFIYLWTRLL

The assay addresses Bcl-2-like protein 10 (Homo sapiens) (UniProt Q9HD36). The assay can be described thus: TR3 peptide-Bcl-B binding displacers, biochemical primary FP assay, phenotype converters (AID 1240).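 Also: 0% = Bcl-B with tracer peptide and DMSO and 100% = tracer peptide lacking Bcl-B.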 To be noted: GST-Bcl-B / FITC-TR3 peptide fluorescence polarization; stronger effect = higher value; compound at 3.75 mg/L.
As to `Cc1cc(C)c2nc(Nc3nc4ccccc4c(=O)[nH]3)nc(C)c2c1`, the displacement is 9.2%. With `O=C(CSc1ccccn1)Nc1ccc2c(c1)C(=O)c1ccccc1C2=O`, the displacement worked out at 54.6%. For `CC(=O)NC1=NC(=O)/C(=C/c2ccc(C)cc2)S1`, the displacement was determined as 118%. Regarding `O=C(O)c1ccc(Cl)c(S(=O)(=O)N2CCCC2)c1`, the displacement came out at 5.8%.

Consider `N#Cc1c(-c2ccc(Br)cc2)cc(-c2ccco2)c(C#N)c1N`, for which the displacement worked out at 76.9%. The figure for `O=C(Nc1ccc(-c2nc3ncccc3o2)cc1)c1ccc(-c2cccc(Cl)c2)o1` is 14.3%. Consider `CCOc1ccccc1C=Nc1ccccc1C(=O)Nc1ccccc1`, for which the displacement was -7.9%. For the compound `O=C(/C=C/Nc1ccccn1)c1ccc(Br)cc1`, the displacement is 3%.

For `CC1CN(C(=O)c2cccs2)CC(C)O1` (stereo not given), the displacement was 3.3%. Consider `Cc1ccc(C(=O)/C=C/Nc2cccc(O)c2)cc1`, for which the displacement came to -0.4%. On to `O=C(Nc1ccc2oc(-c3ccccc3)nc2c1)c1ccc(-c2ccc([N+](=O)[O-])cc2)o1`, for which the displacement was 22.1%. On to `COc1ccccc1OCCOc1ccc(/C=C2/SC(=S)N(C)C2=O)cc1`, for which the displacement was 3.9%. With `COc1ccc(/C=C(/C#N)C(=O)Nc2cccc(Br)c2)c(OC)c1`, the displacement is -8.7%. For `O=C(CCCN1C(=O)/C(=C\c2cccs2)SC1=S)Nc1ccc(F)c(Cl)c1`, the displacement was found to be 3.9%. Turning to `O=C(O)CCC(=O)Nc1ccc(S(=O)(=O)N2CCCCCC2)cc1`, the displacement is 3%. On to `Cc1cc(C(=O)Nc2cccc(C)c2C)ccc1[N+](=O)[O-]`, for which the displacement is 15.9%. For `O=C(Nc1nc(-c2ccc(F)cc2)cs1)c1ccccc1[N+](=O)[O-]`, the displacement was found to be 8.9%.

Regarding `O=C(CCCN1C(=O)/C(=C\c2cccs2)SC1=S)Nc1ccccc1O`, the displacement is 10.6%. For the compound `CCOc1ccc(C=Nc2ccc3c(c2)nc(C)n3C)cc1`, the displacement came out at 6.5%. Consider `O=c1oc2ccccc2cc1-c1nn(-c2ccccc2)cc1/C=N/O`, for which the displacement worked out at 53%. In the case of `O=C(c1ccc(N2CCN(C(=O)c3ccc(F)cc3F)CC2)cc1)c1cccc(F)c1`, the displacement amounted to 72.1%. Regarding `CCOc1cc(-c2ccc(OC)cc2)[o+]c2c1ccc1ccccc12`, the displacement was 6.2%. With `O=C(O)c1ccc(-c2ccc(OC(F)(F)F)cc2)o1`, the displacement was -7.6%. Consider `N#C/C(=C\c1cn(CC(=O)Nc2ccccc2)c2ccccc12)C(=O)NCc1ccccc1`, for which the displacement was 61.2%. In the case of `Cc1cc(NC(=O)c2ccc(-c3ccc(Br)cc3)o2)ccc1NC(=O)c1ccco1`, the displacement was -2.6%.

In the case of `CCOC(=O)C1=C(c2ccccc2)N=c2s/c(=C\c3ccc(O)c(OC)c3)c(=O)n2C1c1ccccc1OC` (stereo not given), the displacement is 43.3%. On to `COc1ccc(N2C(=O)NC(=O)/C(=C/c3ccc(-c4ccc([N+](=O)[O-])cc4Cl)o3)C2=O)cc1`, for which the displacement was 20.3%.

On to `COc1cccc(C(=O)Nc2ccc(I)cc2Cl)c1`, for which the displacement came out at 8.2%. Turning to `COc1cc(CN=Cc2c(O)n(-c3cc(OC)ccc3OC)c(=O)[nH]c2=O)cc(OC)c1`, the displacement is 1.6%. Take `CC(=O)c1ccc(NC(=O)c2ccoc2C)cc1`: the displacement is 94%.
